This is an account of results in PubChem BioAssay (NCI).

Structures are written as SMILES. The panel holds about 83,000 compounds, 20% with a hit somewhere; the sample as a whole holds those more often.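 Each cell line was grown in a 96-well plate and treated with one concentration of compound for 48 hours. Values below 10 were considered active.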 A number with no mark means an inactive call. Activity calls are given as the source filed them.

Holding throughout (assay): NCI-60 one-dose screen, 48 h (100 = growth as untreated, 0 = no growth, -100 = all killed)
In one assay the test system is HCT-15 colon. To be noted: 10 µM unless noted.
The test system of a further assay is SNB-75 CNS. To be noted: 10 µM.
The subject of another assay is SNB-19 CNS. The note with it: 10 µM unless noted.
For the next assay, the system named is U251 CNS. The note with it: 10 µM unless noted.
The subject of the next assay is PC-3 prostate. To be noted: 10 µM unless noted.
A further assay relates to UACC-62 melanoma. To be noted: 10 µM unless noted.
The subject of the next assay is LOX IMVI melanoma. To be noted: 10 µM unless noted.
Another assay deals with SK-MEL-28 melanoma. To be noted: 10 µM unless noted.
The test system of another assay is EKVX NSCLC. The note with it: 10 µM unless noted.
The next assay has as its system SN12C renal. The note with it: 10 µM unless noted.
The subject of a further assay is UO-31 renal. The note with it: 10 µM unless noted.
A further assay has as its system TK-10 renal. The note with it: 10 µM unless noted.
The test system of another assay is ACHN renal. To be noted: 10 µM unless noted.
Another assay has as its system CAKI-1 renal. The note with it: 10 µM unless noted.
The test system of another assay is A498 renal. To be noted: 10 µM unless noted.
Another assay concerns CCRF-CEM leukemia. To be noted: 10 µM unless noted.
Another assay has as its system MOLT-4 leukemia. To be noted: 10 µM unless noted.
In another assay the test system is SK-MEL-5 melanoma. To be noted: 10 µM unless noted.
A further assay has as its system SK-MEL-2 melanoma. The note with it: 10 µM unless noted.

For the molecule `O=C(Oc1ccccc1[N+](=O)[O-])C1CCCN1C(=O)OCc1ccccc1` (stereo unspecified), the growth in the assay on HCT-15 colon is 101%; in the assay with SNB-75 CNS, 99%; with SNB-19 CNS it was 103%; in the assay on U251 CNS it was 96.8%; in the assay on PC-3 prostate, 97.3%; in the assay with UACC-62 melanoma, 109%. Besides, the growth with LOX IMVI melanoma was 84.2%; with SK-MEL-28 melanoma it was 102%; in the assay on EKVX NSCLC it was 96.7%; in the assay with SN12C renal, 98.7%; in the assay on UO-31 renal, 90.1%; in the assay on TK-10 renal, 112%. The growth in the assay on ACHN renal was 105%; in the assay on CAKI-1 renal it was 93.7%; in the assay on A498 renal, 95.5%; in the assay on CCRF-CEM leukemia, 99.1%; in the assay on MOLT-4 leukemia it was 83.5%.
As to `O=C1Nc2ccc(Cl)cc2C12Nc1cc(Cl)ccc1S2` (stereo unspecified), the growth in the assay with HCT-15 colon was 87%; in the assay with SNB-19 CNS, 94.8%; in the assay with U251 CNS it was 85.8%; in the assay on PC-3 prostate, 51.8%; in the assay with SK-MEL-5 melanoma it was 70.9%; in the assay on UACC-62 melanoma it was 71.5%. The growth with LOX IMVI melanoma was 77.9%; in the assay with SK-MEL-28 melanoma it was 110%; with SK-MEL-2 melanoma, 105%; in the assay on EKVX NSCLC, 73.3%; in the assay on SN12C renal, 90.1%; in the assay with UO-31 renal it was 57.4%. Besides, the growth was 111% with TK-10 renal; 104% in the assay with ACHN renal; 112% with CAKI-1 renal; 118% in the assay with A498 renal; 97.3% in the assay on CCRF-CEM leukemia; 38.3% in the assay on MOLT-4 leukemia.
Consider `CNc1ccc(Br)c2c1C(=O)c1ccccc1C2=O`, for which the growth was 98.2% with HCT-15 colon; 96.7% in the assay on SNB-75 CNS; 110% in the assay with SNB-19 CNS; 94.5% in the assay with PC-3 prostate; 110% in the assay on SK-MEL-5 melanoma; 95.8% in the assay with UACC-62 melanoma. For the same molecule, the growth in the assay on LOX IMVI melanoma is 102%; in the assay on SK-MEL-28 melanoma it was 115%; in the assay with SK-MEL-2 melanoma, 129%; in the assay with EKVX NSCLC it was 115%; in the assay on SN12C renal, 102%; in the assay on UO-31 renal, 86.1%. The growth is 104% in the assay on ACHN renal; 100% in the assay with CAKI-1 renal; 93.3% in the assay with A498 renal; 86.1% in the assay with CCRF-CEM leukemia; 94.7% with MOLT-4 leukemia.
With `C=C[C@@H]1C[C@H](O)Cc2cc(F)ccc2N1`, the growth in the assay on HCT-15 colon was 96.4%; in the assay with SNB-75 CNS it was 87.9%; with SNB-19 CNS, 104%; in the assay with PC-3 prostate, 97.2%; in the assay with SK-MEL-5 melanoma, 93.3%; in the assay on UACC-62 melanoma, 99.1%. The growth with LOX IMVI melanoma is 94.2%; with SK-MEL-28 melanoma, 98.7%; with SK-MEL-2 melanoma, 123%; in the assay with EKVX NSCLC, 89.3%; in the assay on SN12C renal, 101%; in the assay with UO-31 renal it was 103%. For the same molecule, the growth with TK-10 renal was 97.7%; in the assay on ACHN renal, 104%; in the assay with CAKI-1 renal, 92.3%; in the assay on A498 renal, 93.8%; in the assay on CCRF-CEM leukemia it was -66% (active); with MOLT-4 leukemia, -34.3% (active).
As for `CCN(CC)CCOc1ccc(/C(=C(/C)c2ccccc2)c2ccc(OC(C)=O)cc2)cc1`, the growth in the assay on HCT-15 colon is 80.2%; with SNB-19 CNS, 107%; with U251 CNS it was 103%; with PC-3 prostate, 96.9%; in the assay on SK-MEL-5 melanoma, 100%; in the assay with UACC-62 melanoma it was 103%. Moreover, the growth in the assay with LOX IMVI melanoma is 102%; in the assay with SK-MEL-28 melanoma, 105%; with SK-MEL-2 melanoma, 121%; in the assay on EKVX NSCLC it was 95.6%; with SN12C renal it was 93.6%; with UO-31 renal, 80.4%. For the same molecule, the growth in the assay on TK-10 renal was 111%; with ACHN renal, 111%; in the assay on CAKI-1 renal it was 90.8%; with A498 renal, 73.6%; with CCRF-CEM leukemia, 94.3%; in the assay with MOLT-4 leukemia, 106%.
As to `C=COC(=O)CCCCCCCCC`, the growth with HCT-15 colon was 113%; in the assay with SNB-19 CNS, 97.6%; in the assay on U251 CNS, 105%; in the assay on PC-3 prostate it was 102%; with SK-MEL-5 melanoma it was 107%; with UACC-62 melanoma it was 99.2%. In addition, the growth in the assay with LOX IMVI melanoma was 98.5%; in the assay with SK-MEL-28 melanoma, 106%; in the assay on SK-MEL-2 melanoma it was 108%; in the assay on EKVX NSCLC, 94.1%; in the assay on SN12C renal it was 106%; with UO-31 renal, 85.7%. Also, the growth in the assay on TK-10 renal is 109%; with ACHN renal it was 104%; with CAKI-1 renal, 92.8%; with A498 renal, 96.4%.
Turning to `N=c1ccc2nc3ccc(N)cc3sc-2c1`, the growth is 27.3% in the assay on HCT-15 colon; 4.78% (active) with SNB-19 CNS; 6.47% (active) in the assay with U251 CNS; 7.2% (active) with PC-3 prostate; -80.3% (active) in the assay with SK-MEL-5 melanoma; 16.4% in the assay with UACC-62 melanoma. Besides, the growth was 3.98% (active) in the assay with LOX IMVI melanoma; 57.1% in the assay with SK-MEL-28 melanoma; 50.9% in the assay on SK-MEL-2 melanoma; 47.9% in the assay on EKVX NSCLC; 6.7% (active) in the assay with SN12C renal; 69.1% with UO-31 renal. The growth with TK-10 renal was 11.9%; in the assay with ACHN renal, 55.2%; in the assay on CAKI-1 renal, 46.4%; with A498 renal, 70.6%; in the assay on CCRF-CEM leukemia, 21.3%; with MOLT-4 leukemia, 8.58% (active).
Consider `CC(=O)Nc1ccc(S(=O)(=O)n2ccc(-c3ccc4c(c3)CCC(C)(C)O4)n2)cc1`, for which the growth in the assay on HCT-15 colon is 59.3%; with SNB-75 CNS it was 81.4%; in the assay with U251 CNS it was 66%; in the assay on PC-3 prostate, 44.4%; in the assay on SK-MEL-5 melanoma, 26.3%; in the assay with UACC-62 melanoma it was 62.4%. Further, the growth was 64.1% with LOX IMVI melanoma; 93.1% with SK-MEL-28 melanoma; 53.5% in the assay on SK-MEL-2 melanoma; 89% with SN12C renal; 67.9% in the assay on UO-31 renal; 55.1% with TK-10 renal. In addition, the growth in the assay with ACHN renal is 79.3%; with CAKI-1 renal, 48.8%; in the assay with A498 renal, 21.9%; in the assay on CCRF-CEM leukemia, 55.4%; in the assay with MOLT-4 leukemia, 50.7%.
With `C=C[C@@H]1C[C@@H]2Cc3cc(F)ccc3N1O2`, the growth with HCT-15 colon is 104%; with SNB-19 CNS it was 109%; in the assay with U251 CNS it was 99.3%; with PC-3 prostate it was 102%; in the assay on SK-MEL-5 melanoma, 108%; in the assay on UACC-62 melanoma, 100%. The growth with LOX IMVI melanoma is 104%; with SK-MEL-28 melanoma it was 115%; with SK-MEL-2 melanoma, 117%; in the assay with EKVX NSCLC, 110%; in the assay with SN12C renal it was 102%; with UO-31 renal, 129%. Further, the growth is 107% in the assay on TK-10 renal; 106% in the assay with ACHN renal; 92.5% in the assay with CAKI-1 renal; 97.8% in the assay on A498 renal; -57.7% (active) with CCRF-CEM leukemia.
